In the library only some 6.8% were active in any assay of this set; here they are far more common.
Spn DPM-DC inh = blocks S. pneumoniae diphosphomevalonate decarboxylase. purified DPM-DC, PK/LDH coupled NADH fluorescence. calls only at 10 µM. 0.49% of 65,000 active. AID 556;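 active = the 320 compounds with the highest percent inhibition in the single-dose primary screen, excluding strongly autofluorescent ones, cut at about 32% in these data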;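 note: kinetic rate of NADH fluorescence loss reporting ADP formed by the decarboxylase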
Autofluor 339 = intrinsic fluorescence of library compounds, ex339/em460 – biochemical, MLSMR library, data from DPM-DC assay, artefact control, profiling panel; AID 709; 5.5% of 65,000 active; fluorescence fold increase at 10 µM; compound autofluorescence, ex339/em460 nm, NADH buffer; active compounds read high; 1 = no-compound wells, NADH background;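 active = at 10 µM, mean starting fluorescence two-fold or more over control wells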;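 note: signal is the first read of a kinetic run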
Abs 340nm = absorbance at 340 nm | compound absorbance at 340 nm, fold over control | 65,000 tested, under 10 active | fold change at 10 µM;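 active = at 10 µM dose, initial 340 nm absorbance at least 2 fold that of control wells; inactive = change under 2 fold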;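 note: initial absorbance extrapolated from kinetic A340 decline of NADH oxidation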
NADH coupling = blocks coupling enzymes of NAD/NADH assays. coupled PK/LDH NADH assays, four targets. IC50, µM (series often up to 10 µM). 0.02% of 65,000 active;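 active = single-dose screening hits from any of four coupled enzyme assays that gave an IC50 when retested across doses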;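 note: the DPM-DC format reads NADH fluorescence rather than 340 nm absorbance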
PMK inhibit = S. pneumoniae PMK inhibition. 0.49% of 65,000 active. inhibition, % at 10 µM. purified PMK, PK/LDH-coupled NADH absorbance 340 nm;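 active = top-ranked compounds by inhibition in the single 10 µM screen, taking a fixed number of the strongest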
MK inhibit = blocks S. pneumoniae mevalonate kinase. purified MK, PK/LDH-coupled NADH absorbance 340 nm. inhibition, % at 10 µM. 0.48% of 65,000 active. AID 555;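 active = ranked among the strongest by inhibition in the single 10 µM screen, a fixed top-ranked set picked for dose follow-up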
Numbers stand for hits; . = inactive; / = no result given; + = active, no number.

SMILES	Spn DPM-DC inh	Autofluor 339	Abs 340nm	NADH coupling	PMK inhibit	MK inhibit
O=C(COc1ccccc1)NCc1nnc(SCC(=O)Nc2nccs2)n1-c1ccccc1	.	.	.	.	.	.
O=S(=O)(NCCc1ccccn1)c1ccc(F)c(F)c1	.	.	.	.	.	.
Cn1cnnc1SCc1ccc(C(=O)n2ncc(C#N)c2N)cc1	.	.	.	.	.	.
CC(C)n1c(=N)c(C(=O)NCCc2ccccc2)cc2c(=O)n3ccccc3nc21	/	5.1	.	.	.	.
CCOC(=O)COc1ccc2c(c1)C(=O)CC1(CCN(C(C)=O)CC1)O2	/	4.8	.	.	.	.
O=C(COc1ccccc1)Nc1ccc(Cl)c(-c2nc3ncccc3o2)c1	.	.	.	.	.	.
Cc1cc(=O)oc2cc(OC(C)C(=O)N3CCCc4ccccc43)ccc12 (stereo not given)	.	.	.	.	.	.
COc1ccccc1NC(=O)c1cc2ccc(O)cc2o/c1=N\O	.	.	.	.	.	.
CCOCCCNC(=O)C(c1ccc(C)cc1)N(Cc1ccc2c(c1)OCO2)C(=O)CNC(C)=O (stereo not given)	.	.	.	.	.	.
O=C(C1CCN(c2ccc(N3CCOCC3)nn2)CC1)N1CCN(c2ccc(F)cc2)CC1	/	4.8	.	.	.	.
COc1ccc(N2CCN(S(=O)(=O)c3ccc(C(=O)NCc4ccco4)cc3)CC2)cc1	.	.	.	.	.	.
CCN(CC)C(=O)CSc1nc2cc3c(cc2c(=O)n1Cc1ccc2c(c1)OCO2)OCO3	.	.	.	.	.	.
CCOC(=O)c1sc2cccc(F)c2c1N	/	2.7	.	.	.	.
c1ccc2nc3c(nc2c1)c1ccccc1n3CCN1CCOCC1	.	.	.	.	.	.
CCN(CC)CCNC(=O)c1cc2c(=O)n(C)c3ccccc3c2n1C	.	.	.	.	.	.
Cc1cccc(NC(=O)c2ccc(S(=O)(=O)N3CCCCC3)cc2)n1	.	.	.	.	.	.
CCCN1C(=O)c2cc(C(=O)O)ccc2C1O (stereo not given)	.	.	.	.	.	.
CCN(CC)c1ccc(-n2cc3c(=O)n(C)c(=O)n(C)c3c2)cc1	/	3.7	.	.	.	.
O=C(Nc1nc2nc(-c3ccccc3)cc(-c3ccccc3)n2n1)c1ccco1	/	3.97	.	.	.	.
CCN(CC)C(=O)CSc1ncnc2c(-c3cccs3)nsc12	.	2.6	.	.	.	.
CC1CC(C)CN(c2oc(-c3ccco3)nc2C#N)C1 (stereo not given)	/	2.16	.	.	.	.
Cc1nccc2[nH]c(=O)c(C(=O)NC3CCN(Cc4ccccc4)CC3)cc12	.	.	.	.	.	.
COc1ccc(F)cc1CN1CCN(c2cc(C)nc3c4c(C)cc(C)nc4nn23)CC1	/	3.9	.	.	.	.
O=C1NC(c2ccncc2)Nc2ccccc21 (stereo not given)	.	2.5	.	.	.	.
COC(=O)c1[nH]c2ccccc2c1NC(=O)CN1CCN(Cc2ccc3c(c2)OCO3)CC1	.	.	.	.	.	.
SMILES	Spn DPM-DC inh	Autofluor 339	Abs 340nm	NADH coupling	PMK inhibit	MK inhibit
CCOc1ccccc1N1CCN(S(=O)(=O)c2cccc3nsnc23)CC1	.	.	.	.	.	.
Cc1cc(N2CCN(C3CCCC3)CC2)n2c(nc3ccccc32)c1C#N	/	2.5	.	.	.	.
COc1ccc(CN2CCC(C(=O)N3CCN(c4ccccc4F)CC3)CC2)cc1OC	.	.	.	.	.	52
CCOc1cc2[nH]c(=O)n(CC3CCC(C(=O)NC4CCCCC4)CC3)c(=O)c2cc1OCC (stereo not given)	.	.	.	.	.	.
Nc1c(C(=O)NCC2CCCO2)c2nc3ccccc3nc2n1-c1ccccc1 (stereo not given)	/	4.9	.	.	.	.
Nc1nc(NC(=O)c2ccco2)nn1-c1ccccc1	.	.	.	.	.	.
CCOC(=O)c1[nH]c2ccc(OCC)cc2c1NC(=O)CN1CCN(c2ccccn2)CC1	/	3.9	.	.	.	.
Cc1cc(=O)oc2cc(OCCSCCN3CCOCC3)ccc12	.	.	.	.	.	.
COc1cccc(N2CCN(C3CC(=O)N(c4ccc(F)c(Cl)c4)C3=O)CC2)c1 (stereo not given)	.	.	.	.	.	.
Cc1cc(NCCCN2CCOCC2)n2ncc(-c3ccc(Cl)cc3)c2n1	/	3.9	.	.	.	.
OC1CCCN(Cc2ccc3c(c2)Cc2ccccc2-3)C1 (stereo not given)	.	.	.	.	33	.
O=C1NC(c2ccco2)Nc2ccccc21 (stereo not given)	/	2.9	.	.	.	.

From PubChem BioAssay
